Test results from PubChem BioAssay (NCI).
Compounds without any hit were thinned out: in the full panel of roughly 79,000, 15% have a hit. A number with no mark means an inactive call. The source made the active and inactive calls. Rule as the data show it: active = growth inhibition above about 70%; inactive = the rest.

Experiments:
[1] = NCI Yeast Anticancer Drug Screen. Data for the rad50 strain (AID 155);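 also: 0% = growth of vehicle-only cultures of the same strain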; conditions: S. cerevisiae rad50 strain growth inhibition, stronger effect = higher value
Method in brief: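 Compounds were tested on a yeast strain with an engineered DNA damage repair alteration; the reported value is growth inhibition normalised to vehicle treatment.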

[2] = NCI Yeast Anticancer Drug Screen. Data for the mec2-1 strain (AID 157); conditions: S. cerevisiae mec2-1 strain, stronger effect = higher value
Method in brief: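 Test agents were screened against the mec2-1 yeast strain, with defined DNA repair or cell cycle alteration. Growth was scored as inhibition against vehicle-only controls.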

[3] = NCI Yeast Anticancer Drug Screen. Data for the sgs1 mgt1 strain (AID 161);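 also: 0% = growth of cultures given vehicle only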; conditions: S. cerevisiae sgs1 mgt1 strain, stronger effect = higher value
Method in brief: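 Genetically altered yeast, compound exposure, growth inhibition relative to vehicle.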

[4] = NCI Yeast Anticancer Drug Screen. Data for the cln2 rad14 strain (AID 165);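 also: 0% = growth equal to vehicle treated cultures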; conditions: S. cerevisiae cln2 rad14 strain, stronger effect = higher value
Method in brief: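 Growth of compound-exposed yeast (cln2 rad14 genotype) measured and expressed as inhibition relative to vehicle.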

[5] = NCI Yeast Anticancer Drug Screen. Data for the bub3 strain (AID 167); conditions: S. cerevisiae bub3 mutant strain, stronger effect = higher value
Method in brief: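 Growth of a checkpoint-deficient yeast mutant is measured after compound exposure. Values represent inhibition relative to vehicle.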

[6] = NCI Yeast Anticancer Drug Screen. Data for the mlh1 rad18 strain (AID 175); conditions: S. cerevisiae mlh1 rad18 strain growth inhibition, stronger effect = higher value
Method in brief: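 In this whole-cell yeast screen, a strain with altered DNA damage repair is challenged with compound, and its growth is measured against matched vehicle-treated controls.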

[7] = at 5.0 µM (retest, dose inferred, filed as 0.5)
[8] = at 50.0 µM (retest, dose inferred, filed as 5.0)

CCN(CC)C(=S)N/N=C(\C)c1cccc(C)n1
growth inhibition [1, 7]: 84% (active) | growth inhibition [1, 8]: 100% (active) | growth inhibition ([1]; at 50.0 µM): 88.7% (active) | growth inhibition [2, 7]: 82% (active) | growth inhibition [2, 8]: 99% (active) | growth inhibition ([2]; at 50.0 µM): 91.7% (active) | growth inhibition [3, 7]: 62% | growth inhibition [3, 8]: 99% (active) | growth inhibition ([3]; at 50.0 µM): 85.3% (active) | growth inhibition [4, 7]: 82% (active) | growth inhibition [4, 8]: 99% (active) | growth inhibition ([4]; at 50.0 µM): 89.4% (active) | growth inhibition [5, 7]: 87% (active) | growth inhibition [5, 8]: 99% (active) | growth inhibition ([5]; at 50.0 µM): 88.9% (active) | growth inhibition [6, 7]: 81% (active) | growth inhibition [6, 8]: 99% (active) | growth inhibition ([6]; at 50.0 µM): 85.8% (active)

FC(F)(F)c1ccccc1NC(=S)SCc1ccc(Cl)cc1
growth inhibition [1, 7]: 3% | growth inhibition [1, 8]: 53% | growth inhibition ([1]; at 50.0 µM): 97% (active) | growth inhibition [2, 7]: -2% | growth inhibition [2, 8]: 95% (active) | growth inhibition ([2]; at 50.0 µM): 97.2% (active) | growth inhibition [3, 7]: 1% | growth inhibition [3, 8]: 94% (active) | growth inhibition ([3]; at 50.0 µM): 99.2% (active) | growth inhibition [4, 7]: -3% | growth inhibition [4, 8]: 69% | growth inhibition ([4]; at 50.0 µM): 98.5% (active) | growth inhibition [5, 7]: 14% | growth inhibition [5, 8]: 90% (active) | growth inhibition ([5]; at 50.0 µM): 97.4% (active) | growth inhibition [6, 7]: -3% | growth inhibition [6, 8]: 83% (active) | growth inhibition ([6]; at 50.0 µM): 99.2% (active)

Cc1ccc(NC(=O)Oc2ccc(OC(=O)Cc3ccccc3)cc2)cc1NC(=O)Oc1ccc(OC(=O)Cc2ccccc2)cc1
growth inhibition [1, 7]: 10% | growth inhibition [1, 8]: 97% (active) | growth inhibition ([1]; at 50.0 µM): 99.2% (active) | growth inhibition [2, 7]: 43% | growth inhibition [2, 8]: 94% (active) | growth inhibition ([2]; at 50.0 µM): 99.4% (active) | growth inhibition [3, 7]: 2% | growth inhibition [3, 8]: 89% (active) | growth inhibition ([3]; at 50.0 µM): 99.2% (active) | growth inhibition [4, 7]: 10% | growth inhibition [4, 8]: 93% (active) | growth inhibition ([4]; at 50.0 µM): 98.2% (active) | growth inhibition [5, 7]: 15% | growth inhibition [5, 8]: 98% (active) | growth inhibition ([5]; at 50.0 µM): 99% (active) | growth inhibition [6, 7]: 2% | growth inhibition [6, 8]: 98% (active) | growth inhibition ([6]; at 50.0 µM): 99.1% (active)

COc1cc(NS(=O)(=O)c2ccc(NC(C)c3ccc4cccnc4c3O)cc2)nc(OC)n1 (stereo not given)
growth inhibition [1, 7]: 3% | growth inhibition [1, 8]: 81% (active) | growth inhibition ([1]; at 50.0 µM): 95.1% (active) | growth inhibition [2, 7]: 2% | growth inhibition [2, 8]: 40% | growth inhibition ([2]; at 50.0 µM): 97.2% (active) | growth inhibition [3, 7]: 1% | growth inhibition [3, 8]: 87% (active) | growth inhibition ([3]; at 50.0 µM): 69.4% | growth inhibition [4, 7]: -3% | growth inhibition [4, 8]: 78% (active) | growth inhibition ([4]; at 50.0 µM): 66% | growth inhibition [5, 7]: -2% | growth inhibition [5, 8]: 88% (active) | growth inhibition ([5]; at 50.0 µM): 96.8% (active) | growth inhibition [6, 7]: 5% | growth inhibition [6, 8]: 82% (active) | growth inhibition ([6]; at 50.0 µM): 97.3% (active)

COc1cccc(/C=N/NC(=O)c2c(-c3ccccc3)noc2C)c1O
growth inhibition [1, 7]: 47% | growth inhibition [1, 8]: 70% (active) | growth inhibition ([1]; at 50.0 µM): 85% (active) | growth inhibition [2, 7]: 26% | growth inhibition [2, 8]: 86% (active) | growth inhibition ([2]; at 50.0 µM): 84.1% (active) | growth inhibition [3, 7]: 45% | growth inhibition [3, 8]: 82% (active) | growth inhibition ([3]; at 50.0 µM): 89.2% (active) | growth inhibition [4, 7]: 25% | growth inhibition [4, 8]: 51% | growth inhibition ([4]; at 50.0 µM): 83.3% (active) | growth inhibition [5, 7]: 42% | growth inhibition [5, 8]: 85% (active) | growth inhibition ([5]; at 50.0 µM): 85.5% (active) | growth inhibition [6, 7]: 58% | growth inhibition [6, 8]: 87% (active) | growth inhibition ([6]; at 50.0 µM): 81.8% (active)

O=C1c2cc(Br)cc(Br)c2NCCC1(Br)Br
growth inhibition [1, 7]: 99% (active) | growth inhibition [1, 8]: 98% (active) | growth inhibition ([1]; at 50.0 µM): 97.7% (active) | growth inhibition [2, 7]: 98% (active) | growth inhibition [2, 8]: 100% (active) | growth inhibition ([2]; at 50.0 µM): 99.1% (active) | growth inhibition [3, 7]: 100% (active) | growth inhibition [3, 8]: 99% (active) | growth inhibition ([3]; at 50.0 µM): 97.8% (active) | growth inhibition [4, 7]: 99% (active) | growth inhibition [4, 8]: 98% (active) | growth inhibition ([4]; at 50.0 µM): 98% (active) | growth inhibition [5, 7]: 99% (active) | growth inhibition [5, 8]: 98% (active) | growth inhibition ([5]; at 50.0 µM): 97.5% (active) | growth inhibition [6, 7]: 100% (active) | growth inhibition [6, 8]: 98% (active) | growth inhibition ([6]; at 50.0 µM): 98.5% (active)

COc1ccc(C2c3cc4c(cc3OC(O)C2C)OCO4)c(OC)c1 (stereo not given)
growth inhibition [1, 7]: -2% | growth inhibition [1, 8]: 96% (active) | growth inhibition ([1]; at 50.0 µM): 85.6% (active) | growth inhibition [2, 7]: 1% | growth inhibition [2, 8]: 95% (active) | growth inhibition ([2]; at 50.0 µM): 58.5% | growth inhibition [3, 7]: 5% | growth inhibition [3, 8]: 95% (active) | growth inhibition ([3]; at 50.0 µM): 83.8% (active) | growth inhibition [4, 7]: -8% | growth inhibition [4, 8]: 89% (active) | growth inhibition ([4]; at 50.0 µM): 68.9% | growth inhibition [5, 7]: -4% | growth inhibition [5, 8]: 88% (active) | growth inhibition ([5]; at 50.0 µM): 68.8% | growth inhibition [6, 7]: -5% | growth inhibition [6, 8]: 97% (active) | growth inhibition ([6]; at 50.0 µM): 87.5% (active)

O=C1C=CC(=O)c2nc3c(nc21)[nH]c1ccccc13
growth inhibition [1, 7]: -9% | growth inhibition [1, 8]: 91% (active) | growth inhibition ([1]; at 50.0 µM): 95.7% (active) | growth inhibition [2, 7]: -12% | growth inhibition [2, 8]: 94% (active) | growth inhibition ([2]; at 50.0 µM): 95.4% (active) | growth inhibition [3, 7]: -23% | growth inhibition [3, 8]: 95% (active) | growth inhibition ([3]; at 50.0 µM): 94.7% (active) | growth inhibition [4, 7]: -20% | growth inhibition [4, 8]: 94% (active) | growth inhibition ([4]; at 50.0 µM): 93.5% (active) | growth inhibition [5, 7]: -41% | growth inhibition [5, 8]: 93% (active) | growth inhibition ([5]; at 50.0 µM): 91.4% (active) | growth inhibition [6, 7]: -44% | growth inhibition [6, 8]: 92% (active) | growth inhibition ([6]; at 50.0 µM): 95.5% (active)

CCN(CC)CCOc1cccc2c1C(=O)c1c(O)cccc1C2=O
growth inhibition [1, 7]: 12% | growth inhibition [1, 8]: 72% (active) | growth inhibition ([1]; at 50.0 µM): 59.4% | growth inhibition [2, 7]: -21% | growth inhibition [2, 8]: 70% (active) | growth inhibition ([2]; at 50.0 µM): 39.3% | growth inhibition [3, 7]: 4% | growth inhibition [3, 8]: 54% | growth inhibition ([3]; at 50.0 µM): 71.2% (active) | growth inhibition [4, 7]: 5% | growth inhibition [4, 8]: 38% | growth inhibition ([4]; at 50.0 µM): 74.3% (active) | growth inhibition [5, 7]: 8% | growth inhibition [5, 8]: 47% | growth inhibition ([5]; at 50.0 µM): 35.9% | growth inhibition [6, 7]: -1% | growth inhibition [6, 8]: 79% (active) | growth inhibition ([6]; at 50.0 µM): 62.4%

CCN(CC)CCNC(=O)c1ccc2c(c1O)C(=O)c1ccccc1C2=O
growth inhibition [1, 7]: 6% | growth inhibition [1, 8]: 54% | growth inhibition ([1]; at 50.0 µM): 57.3% | growth inhibition [2, 7]: 27% | growth inhibition [2, 8]: 24% | growth inhibition ([2]; at 50.0 µM): 36% | growth inhibition [3, 7]: 1% | growth inhibition [3, 8]: 40% | growth inhibition ([3]; at 50.0 µM): 60.5% | growth inhibition [4, 7]: -10% | growth inhibition [4, 8]: 23% | growth inhibition ([4]; at 50.0 µM): 3.55% | growth inhibition [5, 7]: -3% | growth inhibition [5, 8]: 43% | growth inhibition ([5]; at 50.0 µM): 33% | growth inhibition [6, 7]: 9% | growth inhibition [6, 8]: 44% | growth inhibition ([6]; at 50.0 µM): 70% (active)
